Source: the OligoGym collection

Target: RASGEF1C
Experiment: pooled miR-30 sensor sort-seq; sequence = guide strand
Details: shRNA
Note: reference of the scale not given here.

Sequence	sensor-assay potency score (higher = more potent)
TTTCACATAAGCCTCCAGGTTG	-0.649
TGTAGTTGCAGAAATTCCCCGT	0.202
TTAGAGCTTTCCATCTTTCTTT	-0.12
TTTTCTGTTTGGTTCTCTGGGC	-0.505
ATGAAGAACTCAATCACCTGGG	0.211
TAGCACAGCCTGTTGAACCATT	-1.09
TTTTTCTGTTTGGTTCTCTGGG	0.0788
TTTCTCGGGGTAGTAGTCGGCT	-0.879
TCTCACTTTCGTAAGAAGCCAA	-0.537
TTCCACGTGGGTCAGCTGCTGG	-1.01
TGAACCATTTCACATAAGCCTC	-1.38
ATGACAATCTTCTCTCGGCTGC	-0.296

Target: RASGRP2
Experiment: as above
Details: shRNA

Sequence	sensor-assay potency score (higher = more potent)
TCAAACAACAGGGACATCTTGC	-0.201
TTCTTGGTCTAGCAGAGCCTTC	-1.75
TAGCAGAGCCTTCAGCTCCTTG	-0.951
TAGGAAACCATCTCCTCCCTGC	0.463
TAGTCCTGAAACAGGATCTTGC	-0.808
TTAGGCTGCTGTGCCGTCGGTT	-0.65
TCTATGTCGATTAGGCTGCTGT	-0.615
TTGGTAGATGTGGAGCAGCTTG	-1.27
